# The source made the active and inactive calls. The rule behind the calls is not given here.
# Target: Pantothenate synthetase (Mycobacterium tuberculosis (strain ATCC 25618 / H37Rv)) (UniProt P9WIL5)
# Assay: Recombinant Mtb pantothenate synthetase (PanC) inhibitors, coupled enzyme, confirmatory (AID 375);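 note: 0% = full reaction with vehicle and 100% = no enzyme background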
# Conditions: coupled enzyme assay; at 10 µM, active compounds read high
# Pantothenate synthetase (Mycobacterium tuberculosis (strain ATCC 25618 / H37Rv)), sequence (P9WIL5 whole entry, looked up): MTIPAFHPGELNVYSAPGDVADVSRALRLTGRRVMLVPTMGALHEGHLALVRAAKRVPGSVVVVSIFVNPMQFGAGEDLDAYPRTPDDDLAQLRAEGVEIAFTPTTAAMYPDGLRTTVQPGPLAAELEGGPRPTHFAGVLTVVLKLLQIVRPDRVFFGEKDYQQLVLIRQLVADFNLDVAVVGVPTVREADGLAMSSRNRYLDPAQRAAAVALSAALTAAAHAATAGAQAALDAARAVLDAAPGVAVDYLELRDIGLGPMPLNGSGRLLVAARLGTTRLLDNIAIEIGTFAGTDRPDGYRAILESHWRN
row,Structure (SMILES),inhibition
1,CCOC(=O)Nc1ccc2c(c1)N(C(=O)CN(CC)CC)c1ccccc1C=C2,0% (inactive)
2,Cc1cccc(N=C2NC(=O)CS2)c1C,0% (inactive)
3,COc1cc(C2NC(=O)NC(C)=C2C(=O)OCC2CCCO2)ccc1O (stereo not given),0% (inactive)
4,CC(O)c1nc2ccccc2n1C1CCCCC1 (stereo not given),0% (inactive)
5,CCn1nnc(NC(=O)c2ccc(-c3ccc(Cl)cc3)o2)n1,2% (inactive)
6,CNC(=O)CN(c1cc(C)ccc1OC)S(=O)(=O)c1ccc(C)cc1,3% (inactive)
7,Cc1cnc(C(=O)Nc2nnc(C(C)C)s2)cn1,0% (inactive)
8,CN(C)CCCC1(c2ccc(F)cc2)OCc2cc(C#N)ccc21 (stereo not given),0% (inactive)
9,O=C(C1CCN(S(=O)(=O)c2cnc[nH]2)CC1)N1CCN(c2ncccn2)CC1,0% (inactive)
10,COc1ccc(CCNc2oc(-c3ccccc3OC)nc2C#N)cc1,2% (inactive)
11,COc1ccc(C2CC(c3ccc(Cl)cc3Cl)Nc3nc(N)nn32)cc1 (stereo not given),0% (inactive)
12,CC[C@H]1OC(=O)C[C@@H](O)[C@H](C)[C@@H](O[C@@H]2O[C@H](C)C[C@H](N(C)C)[C@H]2O)[C@@H](CC=O)C[C@@H](C)C(=O)C=C[C@]2(C)O[C@H]2[C@@H]1C,0% (inactive)
13,COC(=O)c1sccc1NC(=O)c1ccncc1,6% (inactive)
14,CC(C)CN(C(=O)c1ccc(=O)n(C)n1)c1nc2ccccc2s1,0% (inactive)
15,O=C1CC(N2CCOCC2)C(=O)N1c1ccccc1Cl (stereo not given),1% (inactive)
16,CS(=O)(=O)N(Cc1ccccc1)c1ccc(C(=O)N2CCOCC2)cc1,0% (inactive)
17,COc1ccc(Cl)cc1N1CC(c2nc3ccccc3[nH]2)CC1=O (stereo not given),6% (inactive)
18,C=CCNC(=O)c1cccc(Br)c1,8% (inactive)
19,CN(C)c1cc(NC(=O)CN2CCOCC2)c2ccccc2n1,3% (inactive)
20,Cc1nnc(SCc2ccccc2)n1N,0% (inactive)

row,Structure (SMILES),inhibition
1,CCCCn1c(SCc2cccnc2)nc2c1c(=O)n(C)c(=O)n2C,0% (inactive)
2,Cc1nc2c(-c3ccccc3)c(C)nn2c(C)c1CCC(=O)O,0% (inactive)
3,O=C(CN1c2cccc3cccc(c23)S1(=O)=O)N1CCOCC1,0% (inactive)
4,CC1CCN(CCCNC(=O)c2cn(C)c3ccc(S(=O)(=O)N4CCCC4)cc3c2=O)CC1,0% (inactive)
5,O=C(OCc1ccccc1F)c1ccc2c(c1)OCCO2,3% (inactive)
6,CC(=O)Nc1ccc(N=Cc2nc(-c3ccc(C)cc3)oc2O)cc1,0% (inactive)
7,Cc1cc2c(=O)n(CC(=O)N3CCN(c4ccccc4)CC3)cnc2s1,0% (inactive)
8,COc1cc(/C=C/C(=O)CC(=O)/C=C/c2ccc(O)c(OC)c2)ccc1O,10% (inactive)
9,Cc1cc2c(cc(C(=O)NCc3cccnc3)n2Cc2ccc(Cl)cc2)o1,4% (inactive)
10,CCCCN(CCCC)C(=O)CN(C)S(=O)(=O)c1ccc2c(c1)n(C)c(=O)c(=O)n2C,5% (inactive)
11,Cc1ccc(C)c2[nH]c(=O)c(CCNC(=O)c3ccc(Br)o3)cc12,0% (inactive)
12,COc1cc2cc(C(c3nnnn3C3CCCC3)N3CCCCCC3)c(=O)[nH]c2cc1OC (stereo not given),5% (inactive)
13,CSc1nc2ccc(S(=O)(=O)N3CCOCC3)cc2s1,4% (inactive)
14,COC(=O)c1cccc(Nc2cc(C)nc(-c3ccccc3O)n2)c1,1% (inactive)
15,Oc1c(C(c2ccccc2)N2CCc3ccccc3C2)sc2ncnn12 (stereo not given),0% (inactive)
16,CC(=O)NCCOc1cccc(OCCNC(C)=O)c1,2% (inactive)
17,O=C(NCc1ccccn1)Nc1ccc2c(c1)OCO2,4% (inactive)
18,CCNc1oc(COc2ccccc2F)nc1C#N,9% (inactive)
19,COc1ccc(-c2noc(CCN3C(=O)c4ccccc4C3=O)n2)cc1OC,7% (inactive)
20,COc1ccc(OC)c(NC(=O)CSc2nc3ccccc3c(=O)n2CCNC(C)=O)c1,0% (inactive)
